Consider 6 molecules from PubChem BioAssay.

Test [1] in a line: polyglutamine-triggered caspase-3 activation inhibitors, cell-based (AID 1583). Particulars: polyglutamine-induced caspase-3 activation, cell assay; stronger effect = higher value;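 tested at 10 µM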.
Test [2] can be described thus: suppressors of polyQ aggregation in yeast, 75Q-TubU reporter (AID 1593). Particulars: Yeast 75Q polyglutamine aggregation reporter.
Test [3] in a line: rescue of polyQ-huntingtin neuronal dysfunction in worms, whole organism, C. elegans mechanosensory neurons, N-terminal huntingtin (AID 1599). To be noted: touch response, stronger effect = higher value.
The nature of test [4]: inhibitors of mitochondrial cytochrome c release, biochemical, purified mitochondria (AID 1603).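 Also: mouse liver mitochondria challenged with calcium chloride; signal normalized to the plate average as 100%.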 Particulars: stronger effect = lower value.
Test [5] is described as follows: inhibitors of polyQ protein aggregation (AID 1604). Particulars: polyglutamine-induced protein aggregation inhibition assay; stronger effect = higher value; tested at 2.5 µM.
Test [6] in a line: enhancers of glutamate uptake in motor neurons, MN-1 cell line (AID 1612).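 Also: tested at 1 µM final; 0% = mean of DMSO vehicle wells on each plate; positive means more glutamate uptake than control and negative means less.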 Particulars: MN-1 motor neuron cells, stronger effect = higher value.
The nature of test [7]: reducers of polyQ inclusions in PC12 cells, cell-based, NGF-treated PC12, GFPQ80 (AID 1614).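 Also: lower means fewer inclusions and 0 means no inclusions at all.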 Particulars: PC12 NGF-treated GFP-polyQ80 inclusion reduction.
The nature of test [8]: suppressors of polyglutamine aggregation in yeast, 75Q-TubH (AID 1616). To be noted: S. cerevisiae 75Q-TubH polyglutamine aggregation suppression; stronger effect = higher value.
Test [9] in a line: liver-stage malaria parasite growth inhibition, primary screen, cell-based, HepG2, luciferase luminescence, HepG2 viability (AID 624349).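 Also: 100% = mean of DMSO negative control wells on the same plate.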 Particulars: P. berghei liver stage in HepG2, luciferase luminescence, concentration not given here; parasite load remaining: stronger effect = lower value; viability: measured here: HepG2 viability without parasites.
A short description of test [10]: differential killing of epithelial or mesenchymal cells, primary screen, imaging, PC-3E GFP, TEM4-18 mCherry, co-culture (AID 1345086;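 active = compounds killing one labelled cell type while sparing the other, by normalised counts and ratio limits, not self-fluorescent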;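 as to all read-outs here: cells exposed to compound for 72 h before imaging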;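 as to red/green cell ratio (normalised): normalised mesenchymal count divided by normalised epithelial count so high means epithelial killing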). To be noted: imaging cell counts, at 1 µM; for red/green cell ratio (normalised): actives lie on both sides, counts scaled to control wells, 1 = unselective.
A short description of test [11]: sensitizers of A549 cells to miR-34 induction, primary screen, imaging, A549 dox-inducible miR-34, nuclei and caspase counts (AID 1347080;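 active = compounds whose cell count with miR-34 switched on is under 0.7 times the count with it off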). Particulars: A549 miR-34 inducible, Hoechst nuclei count, 48 h.
[12] abbreviates: measured here: epithelial PC-3E GFP cell survival.
The mark [13] stands for this setting: measured here: mesenchymal TEM4-18 mCherry cell survival.
Where [14] appears, read: stronger effect = lower value, cell number ratio, induced over uninduced.
Setting [15] is: measured here: relative caspase fold change +Dox/-Dox.
The mark [16] stands for this setting: measured here: total cells with miR-34 induction, stronger effect = lower value.
Setting [17] is: measured here: total cells without miR-34 induction.

“And” between values parts separate entries of the source, which are not always exact repeats. Identical values can stand only once. For part of these data: Potency and affinity values are given separately. The source made the active and inactive calls. Rule as the data show it, unless noted: active = parasite load remaining mostly below about 12% (no sharp cut-off); inactive = mostly above about 10%.

As usually defined, the inhibition is the drop in the measured response relative to a control, in per cent. As a reminder, the viability is a per cent measure of how many cells are alive, often set against a control. With `NC(N)=Nc1nc(CSCC/C(N)=N\S(N)(=O)=O)cs1`, in [1], the inhibition is -15%. For the same molecule, the score in test [2] stood at 1.36. In addition, in [3], the rescue above control was -0.31. The cytochrome c release ratio in test [4] was determined as 1.43. In addition, the inhibition of aggregation in [5] was 82%. In [6], the glutamate uptake change was -4.06%. This molecule also registered an inclusion score in test [7] of 1. In addition, the aggregation suppression score in [8] is 1.04. In addition, the parasite load remaining in [9] was 106% (inactive) and 35.6% (inactive). Besides, the viability in [9] is 69.4% and 84.3%. In addition, in [10], the red/green cell ratio (normalised) is 1.13 (inactive). Besides, the normalised cell number in [10] (setting [12]) came to 0.95; in test [10] (setting [13]), 1.07. Besides, the fold change in test [11] (setting [14]) is 0.887 (inactive); in test [11] (setting [15]), 1.64. In addition, the results for the cell count in test [11] (setting [16]) and in test [11] (setting [17]) were 11500 and 12900, respectively.

On to `C[C@]12CCC(=O)C=C1CCC1C2[C@@H](O)C[C@@]2(C)C1CC[C@]2(O)C(=O)COC(=O)CCC(=O)O` (some centres not stated), for which the inhibition in test [1] was 7.51%. In test [2], this molecule gave a score of 1.55. The molecule also registered a rescue above control in test [3] of -3.62. The cytochrome c release ratio in test [4] amounted to 1.58. For the same molecule, the inhibition of aggregation in test [5] was 37.2%. The glutamate uptake change in test [6] is -0.65%. The molecule also came in with an inclusion score in test [7] of 2. For the same molecule, the aggregation suppression score in test [8] worked out at 1.36. In test [9], the parasite load remaining was 137% (inactive) and 66.7% (inactive). Further, the viability in test [9] was 78.6% and 93.3%. Moreover, the red/green cell ratio (normalised) in [10] was 1.43 (inactive). Moreover, the normalised cell number in [10] (setting [12]) was 0.86; in test [10] (setting [13]) it was 1.23. The fold change in [11] (setting [14]) was 0.766 (inactive); in test [11] (setting [15]), 0.842. Besides, the cell count came to 7240 in test [11] (setting [16]) and 9450 in test [11] (setting [17]).

Take `CC12CCC(=O)C=C1CCC1C2[C@@H](O)CC2(C)C1CC[C@]2(O)C(=O)COP(=O)(O)O` (some centres not stated): the inhibition in [1] was -6.16%. In [2], this molecule yielded a score of 1.65. Moreover, the rescue above control in [3] was -3.35. Moreover, in test [4], the cytochrome c release ratio is 1.1. The inhibition of aggregation in test [5] was found to be 44.7%. Further, the glutamate uptake change in test [6] stood at 26.3%. The same molecule came in with an inclusion score in test [7] of 2. Further, the aggregation suppression score in test [8] was found to be 1.46. Besides, in test [9], the parasite load remaining was 75.6% (inactive). The viability in [9] was determined as 91.2%. The red/green cell ratio (normalised) in test [10] was 0.95 (inactive). Besides, the normalised cell number was determined as 1.05 in [10] (setting [12]) and 0.99 in test [10] (setting [13]). Also, the fold change was 0.789 (inactive) in test [11] (setting [14]) and 1.68 in test [11] (setting [15]). The cell count in [11] (setting [16]) came out at 7430; in test [11] (setting [17]), 9410.

In the case of `C[C@]12CCC3c4ccc(O)cc4CCC3C1CC[C@@H]2O` (some centres not stated), the inhibition in [1] came out at 29.2%. In [2], this molecule returned a score of 0.39. The same molecule displayed a rescue above control in test [3] of 6.83. The cytochrome c release ratio in [4] came out at 1.24. Further, the inhibition of aggregation in test [5] was determined as 47.9%. Further, the glutamate uptake change in test [6] is 35.2%. This molecule also gave an inclusion score in [7] of 2. In addition, the aggregation suppression score in test [8] was 0.216. In test [9], the parasite load remaining was 84% (inactive) and 56.6% (inactive). In [9], the viability is 74.3% and 92.5%. Also, in test [10], the red/green cell ratio (normalised) was 1.16 (inactive). In addition, the normalised cell number worked out at 1.32 in [10] (setting [12]) and 1.53 in test [10] (setting [13]). Moreover, the fold change was 0.991 (inactive) in [11] (setting [14]) and 1.49 in test [11] (setting [15]). The results for the cell count in [11] (setting [16]) and in test [11] (setting [17]) were 11000 and 11100, respectively.

With `Cc1onc(-c2ccccc2)c1C(=O)NC1C(=O)N2[C@@H]1SC(C)(C)[C@@H]2C(=O)O` (some centres not stated), in test [1], the inhibition turned out to be 7.8%. Further, the score in test [2] was 1.09. For the same molecule, the rescue above control in test [3] is 17.4. In addition, the cytochrome c release ratio in [4] was found to be 0.85. Also, in [5], the inhibition of aggregation is -11.1%. In test [6], the glutamate uptake change is -21.8%. In test [7], this molecule gave an inclusion score of 2. In addition, the aggregation suppression score in test [8] was 1.34. For the same molecule, the parasite load remaining in test [9] was 86.3% (inactive) and 60.5% (inactive). Moreover, the viability in [9] was 72.2% and 86.2%. Moreover, the red/green cell ratio (normalised) in test [10] was 0.97 (inactive). Besides, the normalised cell number came to 1.16 in test [10] (setting [12]) and 1.12 in test [10] (setting [13]). Also, the fold change is 0.832 (inactive) in [11] (setting [14]) and 1.09 in test [11] (setting [15]). The figures for the cell count in test [11] (setting [16]) and in [11] (setting [17]) were 11300 and 13500, respectively.

In the case of `C[N+]1(C)C2CC[C@H]1CC(OC(=O)C(O)c1ccccc1)C2` (some centres not stated), the inhibition in [1] was 5.29%. For the same molecule, the score in test [2] worked out at 1.53. Moreover, the rescue above control in test [3] came to 12.1. Moreover, the cytochrome c release ratio in test [4] was 0.9. For the same molecule, in [5], the inhibition of aggregation is 65.1%. In addition, the glutamate uptake change in test [6] was -16.5%. This molecule also displayed an inclusion score in test [7] of 2. The aggregation suppression score in test [8] was determined as 1.36. In test [9], the parasite load remaining was 95.8% (inactive) and 69.2% (inactive). Further, in test [9], the viability is 75.7% and 100%. Besides, in test [10], the red/green cell ratio (normalised) is 0.83 (inactive). The normalised cell number in test [10] (setting [12]) amounted to 1.16; in test [10] (setting [13]), 0.97. Also, the fold change in [11] (setting [14]) was 0.874 (inactive); in [11] (setting [15]), 1.28. In addition, the cell count in test [11] (setting [16]) is 10300; in [11] (setting [17]), 11800.
